Source: PubChem BioAssay (several laboratories)
Jurkat NFkB inh – inhibitors of the PMA/ionomycin-induced NF-kB reporter in Jurkat cells; PMA/ionomycin-induced NF-kB luciferase reporter, luminescence; inhibition, % at 4 µM; 330,000 compounds, 0.53% hits; AID 435003; in the data active = inhibition above about 50%
Gli-Sufu antag – antagonists of Gli-Sufu signaling | inhibition, % at 5 µM | Sufu-KO-LIGHT fibroblasts, Gli luciferase reporter luminescence | 340,000 compounds, 0.74% hits;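 active = inhibition above about 55%, limit read from the data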
697 NFkB inh – lowers PMA/ionomycin-induced NF-kB signal in 697 B cells. 697 B-cell NF-kB luciferase reporter, 16 h. inhibition, % at 4 µM. 330,000 compounds, 0.33% hits. AID 435022; in the data active = inhibition above about 35%
Mdm2-MdmX inh – human Mdm2/MdmX binding inhibition | SaOS-2 split-luciferase Mdm2/MdmX complementation, luminescence | inhibition, % at 8 µM | 330,000 compounds, 3% hits;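 active = inhibition of at least 50% at 8 µM in the primary screen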
Target sequence (O15151 whole entry, looked up): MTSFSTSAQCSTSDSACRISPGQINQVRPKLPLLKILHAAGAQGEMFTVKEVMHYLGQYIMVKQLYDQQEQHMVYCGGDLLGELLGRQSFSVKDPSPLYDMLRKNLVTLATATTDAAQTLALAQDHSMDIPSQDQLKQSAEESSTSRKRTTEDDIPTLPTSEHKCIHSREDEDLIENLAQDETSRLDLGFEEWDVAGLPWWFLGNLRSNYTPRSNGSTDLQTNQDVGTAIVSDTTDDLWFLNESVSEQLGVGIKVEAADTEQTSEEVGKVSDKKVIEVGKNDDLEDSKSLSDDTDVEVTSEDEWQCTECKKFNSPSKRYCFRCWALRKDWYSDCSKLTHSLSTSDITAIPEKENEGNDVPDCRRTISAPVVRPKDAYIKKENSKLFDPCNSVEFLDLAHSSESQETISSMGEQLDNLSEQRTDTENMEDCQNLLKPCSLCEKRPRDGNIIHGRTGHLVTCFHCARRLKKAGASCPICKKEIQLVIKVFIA
Target sequence (Q00987 whole entry, looked up): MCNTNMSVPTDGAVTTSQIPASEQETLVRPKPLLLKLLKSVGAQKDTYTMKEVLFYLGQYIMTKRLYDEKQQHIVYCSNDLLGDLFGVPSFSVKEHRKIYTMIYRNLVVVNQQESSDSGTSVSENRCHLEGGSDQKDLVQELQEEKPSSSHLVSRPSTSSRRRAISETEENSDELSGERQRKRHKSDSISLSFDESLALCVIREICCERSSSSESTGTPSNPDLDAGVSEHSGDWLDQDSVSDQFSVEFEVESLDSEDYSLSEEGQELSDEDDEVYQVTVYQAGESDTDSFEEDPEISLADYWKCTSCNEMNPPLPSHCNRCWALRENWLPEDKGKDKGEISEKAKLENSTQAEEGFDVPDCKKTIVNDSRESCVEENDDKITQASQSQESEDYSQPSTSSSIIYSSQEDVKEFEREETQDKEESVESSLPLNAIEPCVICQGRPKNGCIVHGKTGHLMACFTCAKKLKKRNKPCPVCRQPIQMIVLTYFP
Shn3 inh set2 – inhibitors of Schnurri-3 3'UTR reporter in osteoblasts; Clone20 osteoblast Shn3 3'UTR firefly luciferase, 24 h; inhibition, % at 12.5 µM; 360,000 compounds, 0.52% hits;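 active = mean inhibition of at least 75% with every replicate also reaching 75%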
Mdm2-MdmX conf – human Mdm2/MdmX binding inhibition, confirmed. shares compounds with Mdm2-MdmX inh. luminescent assay. inhibition, % at 8 µM. 10,000 compounds, 55% hits. AID 489028; in the data active = inhibition above about 40%
FLuc counter – full-length luciferase inhibition in Mdm2/MdmX counter-screen; shares compounds with Mdm2-MdmX inh; SaOS-2 full-length luciferase counterscreen, luminescence; inhibition, % at 8 µM; 6,200 compounds, 77% hits;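 active = mean inhibition at 8 µM reaching about 37%, which flags the compound as non-specific, limit read from the data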;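 also: p53-null SaOS-2 cells with luciferase driven by a doxycycline-inducible promoter; compound on cells about two nights before reading with doxycycline added after day one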
A number is an active result; 0 = inactive; - = no result given. Sampled rows, rich in hits. Any-hit rate of the full collection: about 3.8%.

SMILES	Jurkat NFkB inh	Gli-Sufu antag	697 NFkB inh	Mdm2-MdmX inh	Shn3 inh set2	Mdm2-MdmX conf	FLuc counter
Cc1ccc(O)c(N=Nc2ccc(S(=O)(=O)N3CCCC3)cc2)c1	0	0	0	0	0	-	-
Cc1ccc(C(=O)Cn2nnc3c(sc4nc5c(c(-c6ccccc6)c43)CCC5)c2=O)cc1	0	0	0	0	0	-	-
CCOC(=O)c1c(-c2ccccc2)oc2ccc(O)c(CN3CCCC3)c12	0	0	0	0	0	-	-
CC(C)(C)OC(=O)[C@H](Cc1ccccc1)NC(=O)c1[nH]cnc1C(=O)Nc1cccc(Cl)c1	0	0	0	70.1	0	0	-
COc1cccc(/C=N/NC(=O)CNC(=O)C(c2ccccc2)c2ccccc2)c1O	0	0	0	57	0	68	0
Oc1c(CN2CCN(c3ccccn3)CC2)cc(Cl)c2cccnc12	0	70.6	0	71.7	0	71.1	0
COc1cccc(NC(=O)Nc2nc(SC)ns2)c1	0	0	0	0	0	-	-
COc1ccc(-c2c3c(nc4sc5c(Cl)nc(C)nc5c24)CCC3)cc1	0	0	0	99	0	0	-
COc1ccc(CNC(=O)COc2ccc(C(=O)c3ccc(F)cc3)cc2)cc1	0	0	0	60.9	0	46.9	88.9
Cc1cc(C)cc(OCC(O)CN2CCC(CN3C(=O)c4cccc5cccc(c45)C3=O)CC2)c1 (centres undefined)	0	0	0	69	0	0	74
CCCCNc1nc(-c2ccccc2)c(C(=O)OCC)cc1C#N	0	0	0	0	0	-	-
C=CCN(CC=C)S(=O)(=O)c1ccc2nc(NC(=O)C(C)C)sc2c1	0	0	0	58.7	0	59.5	52.1
Cc1ccc(S(=O)(=O)c2nnn3c2nc(NCCCN2CCCC2=O)c2ccccc23)cc1C	0	0	0	0	0	-	-
CN1CC(c2ccccc2)C2(SC(=S)N(Cc3ccco3)C2=O)C12C(=O)Nc1ccccc12 (centres undefined)	0	0	0	75.5	0	54.0	51.4
CCN(CC)c1ccc(NC(=O)c2ccc3c(c2)c(C)c(C)n3C)cc1	0	0	0	61	0	48	71
O=C1/C(=C\c2ccccc2)CCc2c1[nH]c1ccccc21	0	0	0	0	0	-	-
CCN1C(=O)[C@H]2[C@@H](c3ccc(-c4cccc(Cl)c4)c(OC)c3)N3CCCC[C@@]3(C(=O)OC)[C@H]2C1=O	0	0	0	59.4	0	0	-
COc1ccc(CCC(C)NCc2cccc(Br)c2)cc1 (centres undefined)	0	0	0	0	0	-	-
COc1ccc(Nc2nc(Nc3ccc(OC)cc3OC)nc(N3CCN(C)CC3)n2)c(OC)c1	0	0	0	51	0	0	-
OC[C@@H]1CN(Cc2cccc(C(F)(F)F)c2)C[C@H](n2cnc3c(NCc4ccco4)ncnc32)O1	-	-	-	-	0	-	-
Oc1ccc(CN2CCC(Cc3ccccc3)CC2)c2cccnc12	0	67.0	0	72.8	-	68.7	69.4
O=S(c1ccc2ccccc2c1)c1cnns1 (centres undefined)	0	0	0	57	0	0	-
COc1ccc(Cl)cc1NC(=O)c1nnn(CC(=O)Nc2ccc3c(c2)OCO3)c1N	0	0	0	93	0	53	0
CCOc1ccc2nc(C)cc(Nc3ccc(N4CCOCC4)cc3)c2c1	0	-	0	0	-	0	-
Cc1c(C(=O)Nc2cc(S(=O)(=O)N3CCOCC3)ccc2N2CCN(C)CC2)oc2ccccc12	0	0	0	56	0	0	65
SMILES	Jurkat NFkB inh	Gli-Sufu antag	697 NFkB inh	Mdm2-MdmX inh	Shn3 inh set2	Mdm2-MdmX conf	FLuc counter
C=C(C)CN=CC1(C)CCC(C)=CO1 (centres undefined)	-	0	-	-	0	-	-
COc1ccc(C(=O)Nc2nc3cc(OC)c(OC)cc3c(=O)[nH]2)cc1	0	0	0	71	0	0	-
O=C(Nc1ccc(CN2CCCCC2)cc1)Nc1ccc(Br)cc1Cl	0	0	0	74	0	42	39
Cc1cc(C(C)(C)C)cc(C)c1Cn1c2[n+](c3ccc(C(F)(F)F)cc31)CCCCC2	0	0	0	72.0	0	47.8	49.6
N#Cc1ccccc1S(=O)(=O)N1CCN(C(=O)CCNS(=O)(=O)c2ccc(Cl)cc2)CC1	-	0	-	-	0	-	-
COc1ccc(C2CC(c3ccc(C(F)(F)F)cc3)=NN2c2ccc(S(N)(=O)=O)cc2)cc1 (centres undefined)	-	0	0	93	0	0	-
O=C1c2cccc3c([N+](=O)[O-])ccc(c23)C(=O)N1CCc1ccccn1	0	0	0	95.6	-	0	-
Cc1occc1C(=O)NCc1nc(-c2ccc(Cl)cc2)no1	0	0	0	0	0	-	-
CCOC(=O)N1CCN(Cc2ccc(O)c3ncccc23)CC1	0	0	0	50.2	-	0	-
C/C(N)=C(/C#N)C(=O)CSc1nc2ccccc2c(=O)n1-c1ccc(C)c(Cl)c1	0	0	0	0	0	-	-
O=C(NCc1ccccn1)Nc1cc(Cl)cc(Cl)c1	0	0	0	0	0	-	-
FC(F)(F)c1nnc2c(Sc3ccccc3)nc3ccccc3n12	0	0	0	68	0	0	-
CCCN(CCC)C(=O)CSc1nc2n[nH]c(C)c2c(=N)n1-c1ccc(OC)cc1	0	0	0	50.3	0	0	-
NC(=O)c1sc2nc3c(c(-c4ccc(Cl)cc4)c2c1N)CCCC3	0	0	0	0	0	-	-
CCSc1ncc(/C=N/Nc2ccc([N+](=O)[O-])cc2)n1C	0	0	0	69	0	0	-
Cc1cc(C2=NNC(=NC3CCCCC3)SC2)c(C)n1-c1c(C)n(C)n(-c2ccccc2)c1=O	0	0	0	0	0	-	-
Cc1[nH]ncc1-c1ccccc1Cl	0	0	0	0	0	-	-
C[C@H](NC(=O)c1[nH]cnc1C(=O)Nc1ccc(Cl)cc1)c1ccccc1	0	0	0	60.7	0	0	68.2
CC(C)Cn1c(=O)c(C(=O)Nc2ccncc2)c(O)c2ccccc21	0	0	0	69	0	51	38
COc1ccc(C/C(N)=N/OC(=O)c2ccc(Cl)cc2)cc1	0	0	0	0	0	-	-
COc1cc(O)cc2cc3c(c(O)c12)C(=O)CC(C)(O)O3 (centres undefined)	0	0	0	56.9	0	52.5	60.3
COC(=O)CCC(C)C1CCC2C3C(OC(C)=O)CC4CC(O)CCC4(C)C3CC(O)C12C (centres undefined)	-	-	-	-	0	-	-
Cc1ccc(N(CC(O)CN2CCCCC2)S(=O)(=O)c2ccccc2)cc1 (centres undefined)	0	0	0	0	0	-	-
O=C(c1ccccc1NS(=O)(=O)c1ccc(F)cc1)N1CCOCC1	0	0	0	0	0	-	-
COc1cccc(/C=C/C(=O)OCC(=O)NC2CCCCCC2)c1	-	-	-	-	0	-	-
CCOC(=O)C1(Cc2ccccc2)CCCN(Cc2ccc(OCCO)cc2)C1 (centres undefined)	0	0	0	0	0	-	-
COc1cccc(C(NC(C)=O)c2nc(-c3cccc(F)c3)cs2)c1 (centres undefined)	-	-	-	-	0	-	-
